Measurements reported in PubChem BioAssay (NCATS).
Inconclusive results are not listed. Entries that show only a call come without a potency. The source made the active and inactive calls. The call rests on the fitted dose curve; in most records, active means well fitted inhibition curve with a large enough effect; inconclusive means small, poorly fitted or top-dose-only effect; inactive means flat fitted curve, though single readings scatter.

Assays:
[1] = target: Glutathione peroxidase 1 (Homo sapiens) (UniProt P07203); experiment: Primary qHTS Assay for Inhibitors of Recombinant Selenoprotein Glutathione Peroxidase 1 (GPX1) (AID 1845191)
Chain of Glutathione peroxidase 1 (Homo sapiens) (P07203 whole entry, looked up): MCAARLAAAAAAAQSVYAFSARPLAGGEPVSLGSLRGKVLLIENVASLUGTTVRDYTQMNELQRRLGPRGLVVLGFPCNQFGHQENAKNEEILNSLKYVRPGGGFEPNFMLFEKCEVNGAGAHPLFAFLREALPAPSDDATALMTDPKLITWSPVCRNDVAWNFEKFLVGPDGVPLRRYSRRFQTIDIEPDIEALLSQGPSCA
Summary of the method: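 10 nM GPX1 + cpd, 30 min RT; start w/ 1 mM GSH, 0.5 mM cumene hydroperoxide, 0.5 mM NADPH, 100 nM GR, 0.01% BSA; buffer 50 mM Tris-HCl pH 7.5, 2 mM EDTA, 150 mM NaCl; Fl 340/450, 0 & 15 min.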

[2] = target: Phospholipid hydroperoxide glutathione peroxidase GPX4 (Homo sapiens) (UniProt P36969); experiment: Primary qHTS Assay for Inhibitors of Recombinant Selenoprotein Glutathione Peroxidase 4 (GPX4) (AID 1845192)
Chain of Phospholipid hydroperoxide glutathione peroxidase GPX4 (Homo sapiens) (P36969 whole entry, looked up): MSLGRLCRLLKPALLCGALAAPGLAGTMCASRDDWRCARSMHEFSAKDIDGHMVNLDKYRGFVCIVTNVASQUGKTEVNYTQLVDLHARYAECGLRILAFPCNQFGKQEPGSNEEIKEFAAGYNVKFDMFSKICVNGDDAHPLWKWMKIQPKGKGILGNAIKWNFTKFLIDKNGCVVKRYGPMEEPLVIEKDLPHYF
Summary of the method: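 NADPH consumption, followed by fluorescence at 340/450 nm between 0 and 15 min, reports GPX4 activity via coupled glutathione reductase (100 nM). Enzyme 200 nM was pre-exposed to compound 30 min; 0.5 mM cumene hydroperoxide and 1 mM GSH served as substrates.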
Further: nearly all actives have a fitted effect of over 65% in size.

Structure (SMILES)	Potency [1]	Potency [2]
O=C(Nc1cccc(C(=O)Nc2ccc(S(=O)(=O)O)c3cc(S(=O)(=O)O)cc(S(=O)(=O)O)c23)c1)Nc1cccc(C(=O)Nc2ccc(S(=O)(=O)O)c3cc(S(=O)(=O)O)cc(S(=O)(=O)O)c23)c1	inactive	inactive
Nc1nc(OCC2CCCCC2)c2[nH]cnc2n1	inactive	inactive
O=C(OCc1ccccc1)c1ccccc1	inactive	inactive
O=c1[nH]c2ccccc2n1CCCN1CCN(C(c2ccccc2)c2ccccc2)CC1	inactive	inactive
COc1cc(SC)ccc1C(=O)N1CCC(Cc2ccccc2)CC1	inactive	inactive
NC(=S)c1ccc[n+]([C@@H]2O[C@@H](COP(=O)([O-])OP(=O)(O)OC[C@H]3O[C@@H](n4cnc5c(N)ncnc54)[C@H](OP(=O)(O)O)[C@@H]3O)C(O)C2O)c1 (stereo partly specified)	inactive	inactive
CNC(=O)[C@H]1O[C@@H](n2cnc3c(NCc4ccc(N)cc4)ncnc32)[C@H](O)[C@@H]1O	inactive	inactive
S=c1[nH]c(-c2ccccc2)cn1-c1ccccc1	inactive	inactive
O=C(O)c1ccccc1Nc1cccc(C(F)(F)F)c1	inactive	inactive
CCOc1ccc2nc(S(N)(=O)=O)sc2c1	inactive	inactive
COc1cc2c3cc1Oc1cc(ccc1O)C[C@@H]1c4c(cc(OC)c(O)c4Oc4ccc(cc4)C[C@@H]3N(C)CC2)CC[N+]1(C)C	inactive	inactive
CSc1ccccc1N1CCN(CCCCCC(=O)NC2CCCc3ccccc32)CC1 (stereo unspecified)	inactive	inactive
OC[C@H]1O[C@@H](n2cnc3c(NC4CCCCC4)ncnc32)[C@H](O)[C@@H]1O	inactive	inactive
